From PubChem BioAssay AID743320 (Broad Institute, 2014) come the findings set out here.

Potency and affinity values are given separately. Calls of active or inactive are those of the source.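 How the source made its calls: active means signal drop whose fitted half-maximal potency is at most twice the top valid dose tested; inconclusive means flat curve inhibiting 30 to 70 percent, or a poor fit; inactive means the rest.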

For the test, the target named is Endoplasmic reticulum aminopeptidase 2 (Homo sapiens) (UniProt Q6P179). The test can be described thus: ERAP2 aminopeptidase inhibitors, dose response, selectivity assay for selective ERAP1 modulator project, biochemical, fluorescence plate reader, cherry-picked, set 2 (AID 743320). Particulars: recombinant ERAP2, Arg-AMC fluorescence, 1 h; series mostly up to 11 µM.
Endoplasmic reticulum aminopeptidase 2 (Homo sapiens), sequence (Q6P179 whole entry, looked up): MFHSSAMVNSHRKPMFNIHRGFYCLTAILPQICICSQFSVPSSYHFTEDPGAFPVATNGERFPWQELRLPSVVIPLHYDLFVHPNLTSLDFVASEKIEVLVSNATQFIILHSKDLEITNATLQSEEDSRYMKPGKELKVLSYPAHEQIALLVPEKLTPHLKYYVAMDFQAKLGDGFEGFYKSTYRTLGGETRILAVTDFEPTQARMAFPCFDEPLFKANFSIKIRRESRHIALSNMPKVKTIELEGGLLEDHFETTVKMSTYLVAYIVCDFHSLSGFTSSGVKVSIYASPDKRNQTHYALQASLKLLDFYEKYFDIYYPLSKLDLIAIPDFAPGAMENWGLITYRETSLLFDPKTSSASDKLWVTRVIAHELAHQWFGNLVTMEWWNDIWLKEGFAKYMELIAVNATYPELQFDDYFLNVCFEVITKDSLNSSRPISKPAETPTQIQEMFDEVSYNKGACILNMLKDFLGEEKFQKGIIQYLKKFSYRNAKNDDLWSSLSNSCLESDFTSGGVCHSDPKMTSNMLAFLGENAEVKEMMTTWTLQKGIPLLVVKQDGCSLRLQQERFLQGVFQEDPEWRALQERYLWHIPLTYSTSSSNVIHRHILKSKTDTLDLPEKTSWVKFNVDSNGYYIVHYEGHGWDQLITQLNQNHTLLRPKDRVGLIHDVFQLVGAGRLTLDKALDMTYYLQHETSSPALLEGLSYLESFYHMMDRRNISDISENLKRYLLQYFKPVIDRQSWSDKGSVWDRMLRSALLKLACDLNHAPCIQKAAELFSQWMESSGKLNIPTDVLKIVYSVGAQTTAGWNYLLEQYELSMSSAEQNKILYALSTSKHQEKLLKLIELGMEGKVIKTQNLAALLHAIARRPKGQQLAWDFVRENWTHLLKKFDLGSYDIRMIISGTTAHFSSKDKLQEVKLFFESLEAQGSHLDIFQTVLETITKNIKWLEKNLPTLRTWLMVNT
As for `C[C@H](CO)N1C[C@H](C)[C@H](CN(C)CC2CCCCC2)Oc2c(NC(=O)Nc3ccc4c(c3)OCO4)cccc2C1=O`, the outcome was inactive.

Take `CC(=O)N1CCN(C(=O)C2(NC(=O)Nc3ccc(C)cc3)CCCCC2)CC1`: the result was inactive.

Turning to `COc1ccc(CN(C)C[C@H]2OCCCC[C@@H](C)Oc3ccc(NS(=O)(=O)c4cccs4)cc3C(=O)N([C@H](C)CO)C[C@H]2C)cc1`, the result was inactive.

In the case of `CCn1cc(CN2CCCC(C(=O)Nc3ccc(-c4nc5ccccc5[nH]4)cc3)C2)c(C)n1` (stereo not given), the outcome was inactive.

As for `O=C(C[C@H]1CC[C@@H]2[C@H](COC[C@@H](O)CN2C(=O)Nc2cccc(Cl)c2)O1)N1CCCCC1`, the outcome was inactive.

As for `C[C@@H]1CCCCO[C@@H](CN(C)Cc2ccc3c(c2)OCO3)[C@@H](C)CN([C@H](C)CO)C(=O)c2cc(NS(=O)(=O)c3cccs3)ccc2O1`, the result was inactive.

On to `C[C@H]1CN([C@@H](C)CO)C(=O)c2cccc(NC(=O)Nc3ccc(F)cc3)c2O[C@@H]1CN(C)C(=O)Nc1ccc2c(c1)OCO2`, for which the result was inactive.

For the molecule `Cc1ccc2nc3c(cc(C(=O)NCc4ccccc4)c(=N)n3CCCn3ccnc3)c(=O)n2c1`, the outcome was inactive.

In the case of `CCCN(C)C[C@@H]1OCCCC[C@@H](C)Oc2ccc(NS(=O)(=O)c3ccccc3)cc2C(=O)N([C@H](C)CO)C[C@@H]1C`, the result was inactive.

As for `O=C(C[C@H]1CC[C@H]2[C@@H](COC[C@@H](O)CN2C(=O)Nc2cccc(Cl)c2)O1)N1CCCCC1`, the outcome was inactive.

With `COC(=O)[C@H]1[C@H](CO)[C@H]2Cn3c(ccc(-c4ccncc4)c3=O)[C@H]2N1Cc1ccccc1F`, the result was inactive.

Turning to `C[C@H]1CN([C@@H](C)CO)C(=O)c2cccc(NC(=O)Nc3ccc(C(F)(F)F)cc3)c2O[C@@H]1CN(C)CC1CC1`, the result was inactive.

As to `Cc1noc(C)c1NC(=O)Nc1ccc2c(c1)C(=O)N([C@H](C)CO)C[C@@H](C)[C@@H](CN(C)Cc1ccc(C(F)(F)F)cc1)OCCCC[C@@H](C)O2`, the result was inactive.

`CCCN(C)C[C@@H]1OCCCC[C@@H](C)Oc2ccc(NS(=O)(=O)c3ccc(C)cc3)cc2C(=O)N([C@@H](C)CO)C[C@@H]1C`: the result was inactive.

Turning to `COc1ccc(CN(C)C[C@@H]2OCCCC[C@@H](C)Oc3ccc(NS(=O)(=O)c4c(C)noc4C)cc3C(=O)N([C@@H](C)CO)C[C@@H]2C)cc1`, the result was inactive.

With `CNC[C@H]1OCCCC[C@@H](C)Oc2ccc(NS(=O)(=O)c3ccc(C)cc3)cc2C(=O)N([C@@H](C)CO)C[C@H]1C`, the result was inactive.

Take `COc1ccc(CN(C)C[C@@H]2OCCCC[C@H](C)Oc3ccc(NS(=O)(=O)c4cccs4)cc3C(=O)N([C@H](C)CO)C[C@@H]2C)cc1`: the outcome was inactive.

Turning to `Cc1ccccc1-c1ccc2c(c1)O[C@@H](CN(C)Cc1ccc(C(=O)O)cc1)[C@@H](C)CN([C@H](C)CO)S2(=O)=O`, the outcome was inactive.

For the molecule `COc1ccc(NC(=O)Nc2ccc3c(c2)C(=O)N([C@H](C)CO)C[C@@H](C)[C@@H](CN(C)Cc2ccc(C(=O)O)cc2)OCCCC[C@@H](C)O3)cc1`, the outcome was inactive.

On to `C[C@@H]1CCCCO[C@@H](CN(C)Cc2ccccc2)[C@H](C)CN([C@H](C)CO)C(=O)c2cc(NS(=O)(=O)c3cccs3)ccc2O1`, for which the result was inactive.

As for `CCCN(C)C[C@@H]1OCCCC[C@@H](C)Oc2ccc(NS(=O)(=O)c3ccc(OC)cc3)cc2C(=O)N([C@H](C)CO)C[C@@H]1C`, the result was inactive.

In the case of `CCCNC(=O)C[C@H]1CC[C@@H]2[C@H](COC[C@H](O)CN2C(=O)Nc2cccc(Cl)c2)O1`, the result was inactive.

Turning to `COCCCn1c(C(=O)N2CCOCC2)cc2c(=O)n3ccccc3nc21`, the result was inactive.

For the molecule `CCC(=O)N(C)C[C@H]1Oc2ncc(C#Cc3ccncc3)cc2C(=O)N([C@H](C)CO)C[C@H]1C`, the outcome was inactive.

Regarding `COc1ccc(CN(C)C[C@@H]2OCCCC[C@@H](C)Oc3ccc(NS(=O)(=O)c4cccs4)cc3C(=O)N([C@H](C)CO)C[C@H]2C)cc1`, the result was inactive.

On to `COc1ccc(CN(C)C[C@H]2OCCCC[C@@H](C)Oc3ccc(NS(=O)(=O)c4cccs4)cc3C(=O)N([C@@H](C)CO)C[C@@H]2C)cc1`, for which the result was inactive.

As for `C[C@@H]1CCCCO[C@@H](CN(C)Cc2ccc(C(=O)O)cc2)[C@@H](C)CN([C@H](C)CO)C(=O)c2cc(NC(=O)Nc3cccc4ccccc34)ccc2O1`, the outcome was inactive.

As for `COc1ccc(S(=O)(=O)N(C)C[C@@H]2Oc3ncccc3C(=O)N([C@H](C)CO)C[C@@H]2C)cc1`, the result was inactive.

Take `C[C@@H]1CCCCO[C@@H](CN(C)C)[C@@H](C)CN([C@@H](C)CO)C(=O)c2cc(NS(=O)(=O)c3ccc(Cl)cc3)ccc2O1`: the result was inactive.

Regarding `COc1ccc(CN(C)C[C@H]2OCCCC[C@@H](C)Oc3ccc(NS(=O)(=O)c4cccs4)cc3C(=O)N([C@@H](C)CO)C[C@H]2C)cc1`, the result was inactive.
